Test results published in PubChem BioAssay (Tox21).
Results filed as inconclusive are left out. The source made the active and inactive calls. The call rests on the fitted dose curve. Peptide text beside a SMILES is read from it.

These compounds were tested against 5-hydroxytryptamine receptor 2A (Homo sapiens) (UniProt P28223) (assay: 5-hydroxytryptamine receptor 2A (HTR2A) small molecule antagonists, cell-based qHTS assay (AID 1963586; further: nearly all actives have a fitted effect of over 45% in size)). Conditions: HTR2A-CHO cells, DOI-induced calcium flux, fluorescence; series mostly up to 61.5 µM; activity, negative = inhibition: at the top concentration.
Chain of 5-hydroxytryptamine receptor 2A (Homo sapiens) (P28223 whole entry, looked up): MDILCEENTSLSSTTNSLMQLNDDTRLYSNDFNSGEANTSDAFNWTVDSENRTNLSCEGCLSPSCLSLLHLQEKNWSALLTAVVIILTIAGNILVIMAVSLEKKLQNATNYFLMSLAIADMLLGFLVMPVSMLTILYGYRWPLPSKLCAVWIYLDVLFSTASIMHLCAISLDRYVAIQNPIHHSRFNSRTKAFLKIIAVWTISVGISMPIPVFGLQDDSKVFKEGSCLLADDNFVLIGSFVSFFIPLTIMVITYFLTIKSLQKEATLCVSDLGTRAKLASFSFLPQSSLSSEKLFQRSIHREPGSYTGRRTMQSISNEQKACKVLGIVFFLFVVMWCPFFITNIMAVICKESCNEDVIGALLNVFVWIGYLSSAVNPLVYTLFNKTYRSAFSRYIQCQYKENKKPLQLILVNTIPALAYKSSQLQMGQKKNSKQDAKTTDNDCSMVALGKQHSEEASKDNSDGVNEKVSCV
From the text: National Center for Advancing Translational Sciences [NCATS]
Division of Preclinical Innovation [DPI]
U.S. Environmental Protection Agency [EPA]
National Institutes of Environmental Health Sciences [NIEHS]
National Toxicology Program [NTP]
U.S. Food and Drug Administration [FDA]
The HTR2A receptor is a subtype of the 5-HT2 receptor that belongs to the serotonin receptor family and is a G protein-coupled receptor (GPCR). The HTR2A-CHO cell line stably expressing human 5-hydroxytryptamine receptor 2A (HTR2A) can be used for screening antagonists of interactions between 5-HT2 and its ligands. The HTR2A-CHO calcium flux assay is a homogeneous fluorescence-based assay for detecting the intracellular calcium level using FDSS kinetic plate reader system.
Tox21 Assay Protocol Summary:
HTR2A-CHO cells were dispensed at 2000 cells/3uL/well in 1536-well black-clear bottom plates using a Multidrop Dispenser. After the assay plates were incubated at a 37 C/5% CO2 incubator for 18 h, 3 uL of Dye Loading Buffer was transferred to the assay plate by a Flying Reagent Dispenser. The assay plates were incubated at 37 C for 1h. For antagonist mode, 23 nL of compounds dissolved in DMSO, positive controls or DMSO only was transferred to the assay plate by a pin tool. After 5 min incubation at room temperature, 1.5 uL of 4-Iodo-2,5-dimethoxy-alpha-methylbenzeneethanamine hydrochloride (DOI) at 4nM was added to each well. The fluorescence intensity in the plates was measured using FDSS 7000EX kinetic plate reader for 3 min at 1 sec intervals.
On the % scale 0 is the no-effect control and ±100 the full control effect; potency means the concentration at half of the fitted maximal effect.

SMILES	activity, negative = inhibition	Potency
CC(=O)[O-].CC(=O)[O-].O.O.O.[Pb+2]	-2.54% (inactive)	
CC(c1ccc(O)cc1)(c1ccc(O)cc1)c1ccc(O)cc1		23.7 µM (active)
CN(C)C1CSSSC1	-2.01% (inactive)	
CC(C)(C)c1ccc(CSc2cnn(C(C)(C)C)c(=O)c2Cl)cc1	33.5% (inactive)	
CCCCC(CC)COP(=O)(Oc1ccccc1)Oc1ccccc1 (stereo not given)	6.52% (inactive)	
O=C(NC(=O)c1c(F)cccc1F)Nc1ccc(OC(F)(F)C(F)OC(F)(F)F)c(Cl)c1 (stereo not given)	3.19% [at 28.5 µM] (inactive)	
Cc1cc2c3c(c1)C(c1ccccc1)=N[C@@H](NC(=O)c1ccncc1)C(=O)N3CC2	4.74% (inactive)	
O=C(O)c1c(Cl)ccc2cc(Cl)cnc12	-3.37% (inactive)	
CC(=O)c1cc(C(C)(C)C)cc2c1CCC2(C)C	-5.32% (inactive)	
COc1cnc(OC)n2nc(NS(=O)(=O)c3c(OCC(F)F)cccc3C(F)(F)F)nc12	-1.02% (inactive)	
C[C@]12C=CC(=O)C=C1CC[C@@H]1[C@@H]2CC[C@@]2(C)[C@H]1CC[C@]2(C)O	2.85% [at 28.5 µM] (inactive)	
CCOC(=O)NC(=S)Nc1ccccc1NC(=S)NC(=O)OCC	3.57% (inactive)	
CN	-0.744% (inactive)	
CC(=O)NC1CCSC1=O (stereo not given)	14.4% [at 28.5 µM] (inactive)	
ClP(Cl)(Cl)(Cl)Cl	-6.79% (inactive)	
C=CC[C@]1(O)CC[C@H]2[C@@H]3CCC4=CC(=O)CCC4=C3C=C[C@@]21C	-14.2% [at 28.5 µM] (inactive)	
CCSC(C)CC1CC(=O)C(/C(CC)=N/OC/C=C/Cl)=C(O)C1 (stereo not given)	-38% [at 28.5 µM] (inactive)	
O=C1OC(=O)C2C1C1(Cl)C(Cl)=C(Cl)C2(Cl)C1(Cl)Cl (stereo not given)	-26.3% (inactive)	
CC(Oc1ccc(Oc2ncc(C(F)(F)F)cc2Cl)cc1)C(=O)O (stereo not given)	-5.05% (inactive)	
ClC(Cl)Br	2.17% (inactive)	

SMILES	activity, negative = inhibition	Potency
O=C(CCl)C(Cl)Cl	3.5% (inactive)	
CC1N=C(N)OC1c1ccccc1 (stereo not given)	-5.96% (inactive)	
CC1(C)CON(Cc2ccccc2Cl)C1=O	4.32% (inactive)	
N#CC(CCc1ccc(Cl)cc1)(Cn1cncn1)c1ccccc1 (stereo not given)	-4.48% (inactive)	
CN(C1CCCCC1)C1CCCCC1	18.8% (inactive)	
Cc1ccc(O)cc1C		inactive
CCOC(=O)NC(O)C(Cl)(Cl)Cl (stereo not given)	1.31% [at 28.5 µM] (inactive)	
Nc1nc(N)c(N)c(N)n1	234% (inactive)	
COP(=S)(OC)Oc1nc(Cl)c(Cl)cc1Cl	3.65% (inactive)	
c1csc(-c2ccc(-c3cccs3)s2)c1	-0.494% (inactive)	
ClCc1ccccc1Cl	-3.25% (inactive)	
ClCCCCBr	-11.2% (inactive)	
CN1C2CCC(C)(C)C1CC(OC(=O)C(O)(c1cccs1)c1cccs1)C2 (stereo not given)	60.6% [at 28.5 µM] (inactive)	
N[C@@H]1C[C@H]1c1ccccc1	1.64% [at 28.5 µM] (inactive)	
CC(=O)N[C@@H](CO)C(=O)N[C@@H](CC(=O)O)C(=O)N[C@@H](CCCCN)C(=O)N1CCC[C@H]1C(=O)O (Ac-SDKP-OH)	6.85% [at 28.5 µM] (inactive)	
CO/C=C(/C(=O)OC)c1ccccc1COc1cccc(C(F)(F)F)n1	-0.979% (inactive)	
CCCCC/C=C\C/C=C\C/C=C\C/C=C\CCCC(=O)NCC(=O)O		14.5 µM (active)
BrCCCCCCBr	7.26% (inactive)	
CC[N+]1(C)CCCC(OC(=O)C(O)(c2ccccc2)c2ccccc2)C1 (stereo not given)	-3.78% [at 28.5 µM] (inactive)	
CCOP(=S)(Oc1cnc(C(C)(C)C)nc1)OC(C)C (stereo not given)	24.4% (inactive)	
